Experimental findings from PubChem BioAssay (Tox21) are described below.

The nature of test [1]: qHTS assay to identify small molecule antagonists of the glucocorticoid receptor (GR) signaling pathway - cell viability counter screen (AID 720693). Note: nearly all actives have a fitted effect of over 55% in size. Note: potency is the fitted concentration of half-maximal effect. On the technique in general: qHTS replaces the single test concentration by a dilution series.
Test [2] can be described thus: qHTS assay for identifying genotoxic compounds that show differential cytotoxicity against isogenic chicken DT40 cell lines with known DNA damage response pathways - wild type cell line (AID 743012). Note: nearly all actives have a fitted effect of over 60% in size. Note: potency is the fitted concentration of half-maximal effect. The procedure, abridged:
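Quantitative HTS on parental DT40 cells: 40 h compound treatment at 37 C/5% CO2, with viability then determined by CellTiter-Glo luminescence. Values serve as the DNA repair-proficient reference for differential cytotoxicity.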

A short description of test [3]: qHTS assay for identifying genotoxic compounds that show differential cytotoxicity against isogenic chicken DT40 cell lines with known DNA damage response pathways - Rev3 mutant cell line (AID 743014). Note: nearly all actives have a fitted effect of over 55% in size. Note: potency is the fitted concentration of half-maximal effect.
The nature of test [4]: qHTS assay for identifying genotoxic compounds that show differential cytotoxicity against isogenic chicken DT40 cell lines with known DNA damage response pathways - Rad54/Ku70 mutant cell line (AID 743015). Note: nearly all actives have a fitted effect of over 60% in size. Note: potency is the fitted concentration of half-maximal effect.
Test [5] is described as follows: qHTS assay to identify small molecule antagonists of the androgen receptor (AR) signaling pathway using the MDA cell line - cell viability counter screen (AID 743041; note: nearly all actives have a fitted effect of over 45% in size; note: potency is the fitted concentration of half-maximal effect). The procedure, abridged:
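Viability counter screen run alongside the AR antagonist reporter: cells seeded 5 h before compound, R1881 added, 16 h incubation at 37C without CO2, fluorescent CellTiter-Fluor signal quantified.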

A short description of test [6]: qHTS assay to identify small molecule antagonists of the androgen receptor (AR) signaling pathway - cell viability counter screen (AID 743033; note: nearly all actives have a fitted effect of over 45% in size).
Test [7] has as its target Androgen receptor (Homo sapiens) (UniProt P10275). The test can be described thus: qHTS assay to identify small molecule antagonists of the androgen receptor (AR) signaling pathway (AID 743035; active = well fitted inhibition curve with a large enough effect in the signal ratio in the repeat runs, not every such curve was filed as active; the % refers to the signal ratio; note: potency is the fitted concentration of half-maximal effect). The procedure, abridged:
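Cell line: GeneBLAzer AR-UAS-bla GripTite (HEK293). Stimulus: R1881 added after compound. Exposure: 16 h, 37C, 5% CO2. Readout: LiveBLAzer B/G FRET fluorescence after 2 h at room temperature.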

Test [8] shares this target. Description: qHTS assay to identify small molecule agonists of the androgen receptor (AR) signaling pathway (AID 743036; active = well fitted activation curve with a large enough effect in the signal ratio in the repeat runs, with a control signal flat, not every such curve was filed as active; the % refers to the signal ratio). The procedure, abridged: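 Reporter line: GeneBLAzer AR-UAS-bla-GripTite (HEK293). Steps: plate cells, 4 h rest, add compounds, 16 h at 37C, add LiveBLAzer B/G substrate, 2 h at RT, read fluorescence.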
For test [9] the target is unchanged. The test can be described thus: qHTS assay to identify small molecule agonists of the androgen receptor (AR) signaling pathway using the MDA cell line (AID 743040; note: nearly all actives have a fitted effect of over 20% in size). As to conditions: MDA-kb2 AR-luc cells, MMTV luciferase, 16 h; activity change: at 70.3 µM (top of the series), stronger effect = higher value. The procedure, abridged: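 Luminescence from ONE-Glo, read after 30 min at room temperature, reflects MMTV-driven luciferase in MDA-kb2 cells (AR- and GR-responsive). Treatment lasted 16 h at 37C, 0% CO2.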

The target is the same in test [10]. The test can be described thus: qHTS assay to identify small molecule antagonists of the androgen receptor (AR) signaling pathway using the MDA cell line (AID 743042; note: nearly all actives have a fitted effect of over 55% in size; note: potency is the fitted concentration of half-maximal effect). The procedure, abridged:
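MDA-kb2 cells (human breast carcinoma, stably carrying an MMTV-luciferase reporter responsive to AR and GR) were plated at 3,000 cells/well and preincubated 5 hr at 37C, then given compound plus R1881 agonist for 16 h. ONE-Glo luminescence was read.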

“And” between values parts separate entries of the source, which are not always exact repeats. Identical values can stand only once. Inconclusive results are not listed. Some structures have more than one record in an assay (separate samples or runs), and their calls can disagree. The source made the active and inactive calls. Unless noted, calls come from the whole dose curve; as a rule, active = well fitted curve in the direction sought with a large enough effect in the repeat runs; inconclusive = weak or mixed curves; inactive = no such curve, though single readings can be large; an effect the other way counts as inactive or inconclusive.

Chain of Androgen receptor (Homo sapiens) (P10275 whole entry, looked up): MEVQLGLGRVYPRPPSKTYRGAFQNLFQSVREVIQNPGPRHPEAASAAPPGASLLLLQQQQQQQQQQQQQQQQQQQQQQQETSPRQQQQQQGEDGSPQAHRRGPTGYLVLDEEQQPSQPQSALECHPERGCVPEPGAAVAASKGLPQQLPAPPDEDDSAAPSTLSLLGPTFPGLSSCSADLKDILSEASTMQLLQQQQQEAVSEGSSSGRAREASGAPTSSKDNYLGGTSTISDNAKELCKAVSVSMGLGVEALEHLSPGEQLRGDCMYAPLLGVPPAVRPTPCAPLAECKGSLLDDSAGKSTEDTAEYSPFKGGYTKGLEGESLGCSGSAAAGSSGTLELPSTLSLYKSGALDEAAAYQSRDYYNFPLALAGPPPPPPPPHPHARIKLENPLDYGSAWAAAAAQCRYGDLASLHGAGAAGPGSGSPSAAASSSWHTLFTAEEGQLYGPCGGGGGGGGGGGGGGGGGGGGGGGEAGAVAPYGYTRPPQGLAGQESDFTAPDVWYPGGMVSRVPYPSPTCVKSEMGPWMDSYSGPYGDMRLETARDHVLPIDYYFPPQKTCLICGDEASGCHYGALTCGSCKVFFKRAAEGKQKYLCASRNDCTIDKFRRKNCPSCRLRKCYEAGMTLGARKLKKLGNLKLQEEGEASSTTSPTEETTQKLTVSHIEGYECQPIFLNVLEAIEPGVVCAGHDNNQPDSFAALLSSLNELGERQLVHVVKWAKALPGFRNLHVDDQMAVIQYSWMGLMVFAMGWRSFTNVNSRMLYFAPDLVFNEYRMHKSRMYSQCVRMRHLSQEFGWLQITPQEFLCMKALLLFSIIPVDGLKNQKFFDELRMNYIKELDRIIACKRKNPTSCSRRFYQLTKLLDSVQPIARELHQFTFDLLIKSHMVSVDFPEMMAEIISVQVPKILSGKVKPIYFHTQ

In the case of `CC(Oc1cccc(Cl)c1)C(=O)O` (configuration not stated), the Potency result in test [1], in test [2], in test [3], in test [4] and in test [5] was “inactive” each time.
Take `Clc1ccc2ccccc2c1`: the Potency result in test [1], in [2], in test [3], in [6], in test [7] and in test [8] was “inactive” each time. Moreover, the Potency result in test [9] and in test [10] was “inactive” throughout.
`CC(C)(C)OOC(C)(C)CCC(C)(C)OOC(C)(C)C`: the Potency result in test [1], in test [2] and in [6] was “inactive” throughout. In addition, the Potency in test [3] was 68.6 µM (active).
Turning to `Nc1cc(Cl)cc(C(=O)O)c1Cl`, the Potency entry in [1], in [2], in test [3], in test [4], in test [6] and in [5] was “inactive” in each case.
In the case of `O=C(O)COc1cc(Cl)c(Cl)cc1Cl`, the Potency entry in test [1], in test [2], in test [3], in test [4], in test [7] and in test [9] was “inactive” throughout. In [10], the Potency result was “inactive”.
As to `O=C1NC(=O)C(=O)C(=O)N1`, the Potency result in [1], in test [2], in test [3], in test [4], in test [6] and in test [5] was “inactive” in each case.
With `C=CCSSCC=C`, the Potency entry in test [1], in test [2], in test [3], in test [4], in test [6] and in [5] was “inactive” in each case.
As for `C[CH2][Hg][S]c1ccccc1C(=O)O`, the Potency in test [1] was 7.56 µM (active) and 6.16 µM (active); in test [2], 376 nM (active) and 172 nM (active); in test [3], 596 nM (active) and 137 nM (active); in [4], 266 nM (active) and 109 nM (active); in test [7], 9.52 µM (active) and 3.09 µM (active); in test [5] it was 9.87 µM (active) and 8.63 µM (active). The Potency in [10] was 9.44 µM (active) and 7.7 µM (active). Further, in test [9], the Potency result is “inactive”.
Turning to `C=C(C)C(=O)OCCCCOC(=O)C(=C)C`, the Potency entry in test [1], in test [2], in [3] and in [6] was “inactive” throughout.
Take `O=C(O)c1cc(Cl)ccc1Cl`: the Potency entry in test [1], in [2], in test [3], in [4] and in test [5] was “inactive” throughout.
Take `CON(C)C(=O)Nc1ccc(Cl)cc1`: the Potency result in test [1], in test [2], in test [3] and in test [6] was “inactive” in each case.
Turning to `COC1=CC(=O)O[C@@H](/C=C/c2ccc3c(c2)OCO3)C1`, the Potency result in test [1], in test [2], in [3], in test [4] and in test [5] was “inactive” throughout.
`C[C@H](N)[C@H](O)c1ccc(O)c(O)c1`: the Potency result in test [1] and in [5] was “inactive” throughout. For the same compound, the Potency was 13.3 µM (active) in test [2], 11.9 µM (active) in test [3] and 16.8 µM (active) in [4].
As for `CCC1CCC(=O)O1` (configuration not stated), the Potency result in [1], in test [2], in test [3], in [4] and in [5] was “inactive” in each case.
As to `Cc1nnc(-c2ccccc2)c(=O)n1N`, the Potency result in test [1], in [2], in [3], in test [4] and in test [5] was “inactive” in each case.
On to `Cc1ccc2c(C)cccc2c1`, for which the Potency entry in [1], in test [2], in [3], in [4], in [6] and in test [5] was “inactive” in each case.
Regarding `Clc1ccccc1`, the Potency entry in [1], in [2], in test [3] and in test [6] was “inactive” throughout.
For the compound `CC(C)(C)c1ccc(CCOc2ncnc3ccccc23)cc1`, the Potency entry in test [1], in [2], in test [3], in [4], in [6] and in test [5] was “inactive” each time.
`CCCCCCCCP(=O)(O)O`: the Potency entry in test [1], in [2], in [3], in test [4] and in test [5] was “inactive” throughout.
For the compound `N#CC(C#N)=C(C#N)C#N`, the Potency result in test [1], in [2], in test [3], in test [4], in test [6] and in test [5] was “inactive” in each case.
As for `C[N+]1(CCC(C(N)=O)(c2ccccc2)c2ccccc2)CCCCC1`, the Potency result in test [1], in [2], in [3], in test [4] and in [5] was “inactive” each time.
Take `COP(=O)(OC)OC(Br)C(Cl)(Cl)Br` (configuration not stated): the Potency entry in test [1], in test [9] and in [5] was “inactive” throughout. The Potency is 30.7 µM (active) and 13.7 µM (active) in [2]; 13.7 µM (active) in test [3]; 38.6 µM (active) and 21.7 µM (active) in [4]; 68.7 µM (active) and 61.1 µM (active) in test [10].
Regarding `O=C(N[C@H]1CN2CCC1CC2)c1ccc2c(c1)OCCO2`, the Potency entry in [1], in [2], in test [3], in test [4], in test [7] and in test [8] was “inactive” in each case. In addition, the Potency entry in [9] and in test [10] was “inactive” each time.
Take `c1ccc2c(c1)-c1cccc3cccc-2c13`: the Potency entry in test [1], in [2], in test [6] and in test [5] was “inactive” throughout. In test [3], the Potency result is “inactive and 61.1 µM (active)”.
In the case of `Cc1ccc(N)c(C)c1`, the Potency result in [1], in test [2], in test [3] and in test [5] was “inactive” in each case.
On to `OCC1CO1` (configuration not stated), for which the Potency result in [1], in test [2], in test [3], in test [6] and in test [5] was “inactive” in each case.
In the case of `CCCC[N+](CCCC)(CCCC)CCCC`, the Potency entry in test [1], in test [6] and in test [5] was “inactive” in each case. Also, the Potency in [2] was 4.32 µM (active); in test [3], 3.85 µM (active).
Turning to `O=C(O)C(Cl)(Cl)Br`, the Potency result in test [1], in test [2], in test [3], in test [6] and in test [5] was “inactive” throughout.
Take `CC(C)(C)NCC(O)c1cc(Cl)c(N)c(C(F)(F)F)c1` (configuration not stated): the Potency entry in test [1], in [2], in test [4], in [6], in [7] and in test [8] was “inactive” each time. Further, the Potency entry in [9], in [5] and in test [10] was “inactive” throughout.
Consider `C=CCOC(=O)C(C)(C)OC(=O)c1cc(-n2c(=O)cc(C(F)(F)F)n(C)c2=O)ccc1Cl`, for which the Potency result in test [1] and in test [5] was “inactive” each time. For the same compound, the Potency is 53.4 µM (active) in test [2] and 30 µM (active) in test [3].
Regarding `Cc1nc2ccccc2c(=O)n1-c1ccccc1Cl`, the Potency result in test [1], in [6] and in test [5] was “inactive” throughout. Also, the Potency was 42.4 µM (active) in test [2] and 59.8 µM (active) in [3].
